# Source: the supplement of paper PMC11001985
# A number with no mark means an inactive call.
# Compound: C#CCNC(=O)CCSSCCC(=O)NCCc1ccc(C=O)c(C=O)c1
# Test: lysine labeling ratio R10:1 (500 µM / 50 µM probe), SILAC-ABPP in living cells; higher = lower intrinsic lysine reactivity toward the probe, active = 2 or less
# Conditions: HeLa; probe concentrations 500 vs 50 µM
# Procedure, shortened: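 Forward and reverse SILAC label swaps were used with living light and heavy HeLa cells in PBS at room temperature, which were given an alkyne-tagged, disulfide-linked lysine probe at 50 µM or 500 µM. R is the per-lysine filtered median high-probe/low-probe MS1 peptide ratio, with the median then taken across both swap directions. Values are limited to 20.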
# Chain of UniProt Q15149 (Q15149 whole entry): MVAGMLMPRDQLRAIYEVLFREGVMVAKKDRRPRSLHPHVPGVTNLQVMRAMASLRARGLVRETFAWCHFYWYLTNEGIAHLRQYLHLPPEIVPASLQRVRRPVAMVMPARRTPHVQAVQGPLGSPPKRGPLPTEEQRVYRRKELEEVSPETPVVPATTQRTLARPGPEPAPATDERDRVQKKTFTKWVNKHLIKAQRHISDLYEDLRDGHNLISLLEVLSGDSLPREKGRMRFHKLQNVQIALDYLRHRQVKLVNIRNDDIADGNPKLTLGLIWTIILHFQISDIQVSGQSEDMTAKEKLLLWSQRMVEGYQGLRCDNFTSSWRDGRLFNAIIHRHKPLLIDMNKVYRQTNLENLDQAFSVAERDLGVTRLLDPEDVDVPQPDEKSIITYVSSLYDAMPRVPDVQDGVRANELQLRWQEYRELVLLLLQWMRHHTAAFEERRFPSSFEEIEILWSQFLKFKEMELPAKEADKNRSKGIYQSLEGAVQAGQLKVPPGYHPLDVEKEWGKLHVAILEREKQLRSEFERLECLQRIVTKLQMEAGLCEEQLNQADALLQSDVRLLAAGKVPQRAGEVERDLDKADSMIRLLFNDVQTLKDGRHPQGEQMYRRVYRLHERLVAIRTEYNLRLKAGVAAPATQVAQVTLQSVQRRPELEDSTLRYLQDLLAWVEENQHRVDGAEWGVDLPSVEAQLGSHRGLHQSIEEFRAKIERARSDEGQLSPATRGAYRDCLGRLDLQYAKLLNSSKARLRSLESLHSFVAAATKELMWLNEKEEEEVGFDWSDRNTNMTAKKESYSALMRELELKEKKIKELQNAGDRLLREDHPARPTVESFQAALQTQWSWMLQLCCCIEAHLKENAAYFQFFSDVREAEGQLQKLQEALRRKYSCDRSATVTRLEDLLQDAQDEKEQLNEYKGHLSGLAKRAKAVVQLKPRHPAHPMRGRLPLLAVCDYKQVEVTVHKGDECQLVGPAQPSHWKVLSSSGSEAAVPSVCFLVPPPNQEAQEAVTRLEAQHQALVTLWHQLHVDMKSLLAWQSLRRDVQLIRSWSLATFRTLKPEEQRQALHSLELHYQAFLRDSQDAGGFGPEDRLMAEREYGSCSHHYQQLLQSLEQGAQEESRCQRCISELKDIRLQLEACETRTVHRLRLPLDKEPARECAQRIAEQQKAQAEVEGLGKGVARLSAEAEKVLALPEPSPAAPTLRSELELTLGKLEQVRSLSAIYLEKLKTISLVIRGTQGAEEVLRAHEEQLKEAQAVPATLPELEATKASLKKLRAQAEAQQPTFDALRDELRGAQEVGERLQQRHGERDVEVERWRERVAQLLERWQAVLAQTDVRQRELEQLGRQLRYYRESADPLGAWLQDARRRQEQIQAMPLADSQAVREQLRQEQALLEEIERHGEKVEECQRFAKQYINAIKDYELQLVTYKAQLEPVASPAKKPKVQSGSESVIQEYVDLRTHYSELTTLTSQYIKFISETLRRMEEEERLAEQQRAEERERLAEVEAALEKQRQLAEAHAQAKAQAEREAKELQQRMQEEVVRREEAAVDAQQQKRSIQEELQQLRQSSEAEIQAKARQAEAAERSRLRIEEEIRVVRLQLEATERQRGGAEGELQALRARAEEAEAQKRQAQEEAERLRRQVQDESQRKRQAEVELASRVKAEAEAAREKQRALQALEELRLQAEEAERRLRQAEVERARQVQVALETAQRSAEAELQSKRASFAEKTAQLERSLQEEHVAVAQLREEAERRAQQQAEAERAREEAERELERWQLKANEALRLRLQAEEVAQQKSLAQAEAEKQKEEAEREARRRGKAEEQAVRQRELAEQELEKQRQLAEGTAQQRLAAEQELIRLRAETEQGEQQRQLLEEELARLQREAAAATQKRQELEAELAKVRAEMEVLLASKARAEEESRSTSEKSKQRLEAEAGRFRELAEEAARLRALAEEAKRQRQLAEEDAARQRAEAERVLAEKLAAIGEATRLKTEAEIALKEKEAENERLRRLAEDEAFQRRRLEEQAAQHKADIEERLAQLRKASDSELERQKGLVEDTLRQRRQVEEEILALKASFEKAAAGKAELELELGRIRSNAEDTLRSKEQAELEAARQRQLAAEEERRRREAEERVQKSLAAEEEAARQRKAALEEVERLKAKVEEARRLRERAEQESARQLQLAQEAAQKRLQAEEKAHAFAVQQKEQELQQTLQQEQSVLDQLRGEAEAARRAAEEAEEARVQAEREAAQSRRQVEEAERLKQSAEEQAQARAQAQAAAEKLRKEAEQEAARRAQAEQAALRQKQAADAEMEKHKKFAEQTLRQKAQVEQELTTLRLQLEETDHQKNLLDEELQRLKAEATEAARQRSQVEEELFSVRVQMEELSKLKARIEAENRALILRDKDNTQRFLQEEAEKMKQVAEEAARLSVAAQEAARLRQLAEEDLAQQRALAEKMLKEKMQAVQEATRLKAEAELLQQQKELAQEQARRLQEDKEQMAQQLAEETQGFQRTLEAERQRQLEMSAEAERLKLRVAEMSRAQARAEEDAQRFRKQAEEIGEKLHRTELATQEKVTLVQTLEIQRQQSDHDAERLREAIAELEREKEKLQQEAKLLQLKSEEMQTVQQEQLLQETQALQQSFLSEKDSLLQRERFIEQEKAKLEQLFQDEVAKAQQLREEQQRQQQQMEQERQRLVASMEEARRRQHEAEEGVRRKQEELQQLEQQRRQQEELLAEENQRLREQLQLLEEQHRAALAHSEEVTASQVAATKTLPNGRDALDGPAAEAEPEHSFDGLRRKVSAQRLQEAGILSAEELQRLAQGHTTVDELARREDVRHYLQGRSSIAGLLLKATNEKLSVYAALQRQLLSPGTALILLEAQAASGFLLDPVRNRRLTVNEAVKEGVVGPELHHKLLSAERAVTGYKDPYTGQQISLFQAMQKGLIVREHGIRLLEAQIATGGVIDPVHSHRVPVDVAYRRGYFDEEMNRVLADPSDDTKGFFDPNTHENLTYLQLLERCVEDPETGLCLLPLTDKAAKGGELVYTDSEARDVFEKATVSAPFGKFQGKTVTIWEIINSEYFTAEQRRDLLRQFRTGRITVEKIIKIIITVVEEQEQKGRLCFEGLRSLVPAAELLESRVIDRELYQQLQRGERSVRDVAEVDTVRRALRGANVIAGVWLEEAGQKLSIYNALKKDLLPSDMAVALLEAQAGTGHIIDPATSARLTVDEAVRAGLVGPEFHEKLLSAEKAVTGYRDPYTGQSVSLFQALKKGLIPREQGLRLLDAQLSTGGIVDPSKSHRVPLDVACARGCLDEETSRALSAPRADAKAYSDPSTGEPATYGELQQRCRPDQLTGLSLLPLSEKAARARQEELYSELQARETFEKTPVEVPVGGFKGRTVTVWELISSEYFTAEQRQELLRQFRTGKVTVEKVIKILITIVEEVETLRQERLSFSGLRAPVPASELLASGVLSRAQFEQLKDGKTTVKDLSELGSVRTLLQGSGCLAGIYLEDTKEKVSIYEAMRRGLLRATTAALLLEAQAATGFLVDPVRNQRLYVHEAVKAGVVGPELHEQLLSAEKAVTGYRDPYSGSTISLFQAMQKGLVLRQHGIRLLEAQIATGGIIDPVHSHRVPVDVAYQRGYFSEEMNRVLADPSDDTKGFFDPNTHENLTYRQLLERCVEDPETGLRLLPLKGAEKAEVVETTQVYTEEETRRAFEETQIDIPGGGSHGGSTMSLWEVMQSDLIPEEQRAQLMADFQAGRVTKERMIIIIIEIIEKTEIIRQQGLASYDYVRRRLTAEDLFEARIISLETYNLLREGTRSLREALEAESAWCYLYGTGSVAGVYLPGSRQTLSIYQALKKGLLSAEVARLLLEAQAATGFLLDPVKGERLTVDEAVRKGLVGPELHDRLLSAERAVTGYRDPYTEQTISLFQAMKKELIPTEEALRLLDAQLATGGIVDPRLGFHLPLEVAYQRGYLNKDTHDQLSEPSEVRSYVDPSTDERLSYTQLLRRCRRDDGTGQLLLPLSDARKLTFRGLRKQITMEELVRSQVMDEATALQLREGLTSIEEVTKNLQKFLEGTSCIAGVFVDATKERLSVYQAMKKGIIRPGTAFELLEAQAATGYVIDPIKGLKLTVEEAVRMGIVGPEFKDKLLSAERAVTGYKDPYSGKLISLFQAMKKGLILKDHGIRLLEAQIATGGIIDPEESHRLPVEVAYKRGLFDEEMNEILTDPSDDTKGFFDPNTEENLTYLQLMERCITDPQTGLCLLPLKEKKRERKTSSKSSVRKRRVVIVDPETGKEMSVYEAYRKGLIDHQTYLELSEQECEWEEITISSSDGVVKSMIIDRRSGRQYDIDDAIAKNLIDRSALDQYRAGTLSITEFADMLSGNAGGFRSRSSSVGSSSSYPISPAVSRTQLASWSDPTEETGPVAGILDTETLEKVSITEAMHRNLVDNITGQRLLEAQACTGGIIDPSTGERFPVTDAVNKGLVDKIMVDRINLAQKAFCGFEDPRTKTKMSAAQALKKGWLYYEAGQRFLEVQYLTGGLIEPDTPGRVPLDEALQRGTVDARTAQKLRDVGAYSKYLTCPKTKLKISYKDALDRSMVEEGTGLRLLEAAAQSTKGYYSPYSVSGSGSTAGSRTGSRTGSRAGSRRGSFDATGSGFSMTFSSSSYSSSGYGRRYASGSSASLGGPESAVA
# Chain of UniProt P37802 (P37802 whole entry): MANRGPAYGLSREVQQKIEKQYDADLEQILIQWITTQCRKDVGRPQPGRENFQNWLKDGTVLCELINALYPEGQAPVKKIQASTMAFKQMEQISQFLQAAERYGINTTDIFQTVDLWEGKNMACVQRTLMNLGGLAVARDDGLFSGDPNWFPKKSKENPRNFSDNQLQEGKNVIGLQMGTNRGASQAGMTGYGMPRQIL
# Chain of UniProt Q04837 (Q04837 whole entry): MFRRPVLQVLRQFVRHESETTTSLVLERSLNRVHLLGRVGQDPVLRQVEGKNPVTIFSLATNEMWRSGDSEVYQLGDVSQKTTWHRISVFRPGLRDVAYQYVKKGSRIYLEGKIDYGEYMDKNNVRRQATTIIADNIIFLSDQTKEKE
row,Target,lysine labeling ratio R10:1
1,UniProt Q15149 (lysine site: K2182),1.67 (active)
2,EEF2 (lysine site: K445) (UniProt P13639),2.7
3,A2M (lysine site: K116) (UniProt P01023),0.757 (active)
4,UniProt P62277 (lysine site: K9),2.44
5,KRT18 (lysine site: K247) (UniProt P05783),7.86
6,HSPA9 (lysine site: K106) (UniProt P38646),6.72
7,ATAD3B (lysine site: K505) (UniProt Q5T9A4),0.98 (active)
8,MSN (lysine site: K538) (UniProt P26038),4.98
9,PGK1 (lysine site: K30) (UniProt P00558),2.54
10,SSBP1 (lysine site: K81) (UniProt Q04837),4.93
11,GAS1 (lysine site: K140) (UniProt P54826),3.54
12,SEMA3C (lysine site: K163) (UniProt Q99985),3.6
13,S100A6 (lysine site: K47) (UniProt P06703),6.34
14,HSPA8 (lysine site: K531) (UniProt P11142),3.46
15,HSPA9 (lysine site: K206) (UniProt P38646),2.48
16,LRP1 (lysine site: K806) (UniProt Q07954),1.57 (active)
17,FADS2 (lysine site: K108) (UniProt O95864),1.75 (active)
18,TFRC (lysine site: K95) (UniProt P02786),4.27
19,PDIA4 (lysine site: K637) (UniProt P13667),2.44
20,CNN2 (lysine site: K30) (UniProt Q99439),4.32

row,Target,lysine labeling ratio R10:1
1,TAGLN2 (lysine site: K40) (UniProt P37802),2.67
2,ITGB1 (lysine site: K136) (UniProt P05556),1.75 (active)
3,PDIA4 (lysine site: K245) (UniProt P13667),1.07 (active)
4,PNN (lysine site: K157) (UniProt Q9H307),1.95 (active)
5,UniProt P01893 (lysine site: K210),2.51
6,UniProt Q15149 (lysine site: K810),2.16
7,UniProt Q15149 (lysine site: K4205),1.51 (active)
8,TST (lysine site: K24) (UniProt Q16762),2.33
9,CDCP1 (lysine site: K71) (UniProt Q9H5V8),2.07
10,FN1 (lysine site: K149) (UniProt P02751),1.99 (active)
11,KIRREL (lysine site: K113) (UniProt Q96J84),2.15
12,M6PR (lysine site: K44) (UniProt P20645),2.9
13,UniProt P55285 (lysine site: K121),4.12
14,ITIH1 (lysine site: K125) (UniProt P19827),4.42
15,HSPD1 (lysine site: K364) (UniProt P10809),2.45
16,B4GAT1 (lysine site: K60) (UniProt O43505),7.79
17,ANTXR1 (lysine site: K94) (UniProt Q9H6X2),2.11
18,LMO7 (lysine site: K1248) (UniProt Q8WWI1),0.993 (active)
19,XRCC5 (lysine site: K36) (UniProt P13010),2.42
20,ITGA2 (lysine site: K718) (UniProt P17301),2.51
